Source: the supplement of paper PMC4840960

System: E18 rat cortical neuron-glia co-culture
Assay: myelination (MBP fiber length per Olig2+ nucleus), % of 1 µM DAPT response (DMSO = 0) (% of DAPT); higher = more myelination, active = 50 or more
Conditions: 1 µM; treatment time: 8 days (DIV5-DIV13)
Method in brief: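 Library compounds at 1 or 5 µM in myelination medium were applied from DIV5 to DIV13 to papain-dissociated E18 rat cortical co-cultures seeded at 20,000 cells/well on poly-d-lysine/laminin 96-well plates. Fixed cells (4 % paraformaldehyde) were immunostained for MBP and Olig2 with DAPI, and four 10X fields were analysed in each duplicate well. Continuous straight MBP fiber length per Olig2+ nucleus was set to 0 for 0.1 % DMSO and to 100 for a 1 µM positive control.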

| SMILES | myelination |
| --- | --- |
| CCC(COC(=O)c1cc(OC)c(OC)c(OC)c1)(c1ccccc1)N(C)C (stereo not drawn) [Trimebutine] | -54.2 (inactive) |
| CN1C(=O)CN=C(c2ccccc2)c2cc([N+](=O)[O-])ccc21 [Nimetazepam] | -11 (inactive) |
| CC(C)CC(N(C)C)C1(c2ccc(Cl)cc2)CCC1 (stereo not drawn) [Sibutramine] | -9.43 (inactive) |
| COC(=O)N1CCN(C(=O)Cc2ccc(Cl)c(Cl)c2)C(CN2CCCC2)C1 (stereo not drawn) | -13 (inactive) |
| CC(=O)O[C@H]1C[C@@H]2CC[C@@H]3[C@H](CC[C@@]4(C)[C@H]3C[C@H]([N+]3(C)CCCCC3)[C@@H]4OC(C)=O)[C@@]2(C)C[C@@H]1[N+]1(C)CCCCC1 [Pancuronium] | -11 (inactive) |
| c1ccc2c(c1)Nc1ccccc1S2 [Phenothiazine] | -16.1 (inactive) |
| O=P1(N(CCCl)CCCl)NCCCO1 (stereo not drawn) [Cyclophosphamide] | -41 (inactive) |
| CCN(CC)CCOC(=O)C(O)(c1ccccc1)c1ccccc1 [Benactyzine] | 1.93 (inactive) |
| CCN(C(C)=O)c1cccc(-c2ccnc3c(C#N)cnn23)c1 [Zaleplon] | -13.6 (inactive) |
| O=C1Nc2ccc(Cl)cc2C(c2ccccc2Cl)=NC1O (stereo not drawn) [Lorazepam] | -14.7 (inactive) |
| COc1ccc2[nH]cc(CCN)c2c1 [5-Methoxytryptamine] | -6.66 (inactive) |
| C[C@]12CC[C@H]3[C@@H](CCC4=CC(=O)CC[C@@]43C)[C@@H]1CC[C@@H]2O [Testosterone] | -4.77 (inactive) |
| O[C@@H]1CCCC[C@H]1N1CCC(c2ccccc2)CC1 (racemic) [Vesamicol] | -34.6 (inactive) |
